HCMV inh: blocks human cytomegalovirus replication | activity change, negative = inhibition, % at 57.5 µM | 4.5% of 410,000 active | AID 1259415 | HFF cells, HCMV-luciferase reporter, 72 h; hits give low values; in the data active means activity change below about -60%; inconclusive means no clear call, values can overlap the other calls; inactive means above about -39%
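Compounds were evaluated in HFFs infected with an HCMV luciferase reporter virus (MOI 1 PFU/cell). Luciferase in lysates collected 72 h post infection served as the replication measure.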
Marburg entry inh: blocks Marburg virus binding to or entry into cells; Marburg virus pseudotyped entry inhibition, cell reporter; Potency, µM (doses to about 37.8 µM), for inactives: at the highest dose activity change, negative = inhibition, hits mostly inhibitors; 1.8% of 300,000 active; AID 540276; calls by dose curve; tested in HEK293 cells; further: potency means the concentration at half of the fitted maximal effect
LASV entry inh: Lassa virus entry inhibition | 1.2% of 300,000 active | Lassa virus pseudotype entry inhibition, cell reporter | Potency, µM (doses to about 37.9 µM), without a hit: at the highest dose activity change, negative = inhibition, most hits filed as inhibitors | AID 540256; calls by dose curve; tested in HEK293 cells; further: potency means the concentration at half of the fitted maximal effect; nearly all actives have a fitted effect of over 50% in size
HCV inh: HCV inhibition. AID 651820. Huh7.5.1 HCVcc-Cre infection, luciferase reporter, 44 h. Potency, µM (titrated, usually from 41.8 µM), for the others: at the top dose activity change, negative = inhibition, actives largely listed as inhibitors. 3.4% of 340,000 active; further: potency means the concentration at half of the fitted maximal effect
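Whole-lifecycle infectious HCVcc-Cre system; cells 1,000/well, compound then virus (~0.5 moi) added 4 h after plating, 44 h culture. Luciferase read 15 sec following 15 min substrate incubation, room temp.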
Pf growth 48h: P. falciparum growth inhibition at 48 hours (one generation) | P. falciparum luciferase growth in erythrocytes, 48 h | Potency, µM (titrated, usually from 28.7 µM), for the others: at the top dose activity change, negative = inhibition, actives largely listed as inhibitors | 5.9% of 310,000 active | AID 504832; further: potency means the concentration at half of the fitted maximal effect
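Firefly luciferase activity from engineered P. falciparum reports growth; inhibitors lower the luminescent signal. Cultures contained 2% hematocrit erythrocytes at 0.1% final parasitemia.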
Pf growth 96h: inhibits malaria parasite growth, 96 h; AID 504834; Potency, µM (doses to about 28.7 µM), for the others: top-dose activity change, negative = inhibition, actives largely listed as inhibitors; 6.9% of 320,000 active; P. falciparum luciferase reporter growth, 96 h; further: potency means the concentration at half of the fitted maximal effect
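Luminescence readout: decreased luciferase signal marks inhibited growth of reporter-expressing P. falciparum in infected red cells (2% hematocrit, 0.05% parasitemia final), exposed to compound two generations (96 h, 37 C, 5% CO2).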
Starred values were filed as active, the others as inactive; ? = inconclusive; / = no result given; ! = a repeat was not active; [ ] = dose if it differs, or a comment. Compounds with a hit are over-represented: about 14% of the library has one in this group of screens. Unless noted, the call rests on the fitted dose curve; in most records, active means well fitted inhibition curve with a large enough effect; inconclusive means small, poorly fitted or top-dose-only effect, or another doubt; inactive means no such curve, though single readings can be large or run the other way. On the % scale 0 is the no-effect control and ±100 the full control effect.

SMILES	HCMV inh	Marburg entry inh	LASV entry inh	HCV inh	Pf growth 48h	Pf growth 96h
O=C(Nc1ccc(OCC(F)(F)C(F)F)cc1)c1ccncc1	-63*	-28%[46.1 µM]	?	?	15%	2%
N/C(=N\OC(=O)c1cc([N+](=O)[O-])ccc1Cl)c1ccccn1	31	?	?	11µM*	45%	-23%
O=c1c2ccccc2c(C=NCCCN2CCOCC2)c(O)n1Cc1ccc2c(c1)OCO2	47	-17%[46.1 µM]	9%	-24%	?	?
Cc1ccccc1NC(=O)CCNS(=O)(=O)c1ccc2c(c1)CCC(=O)N2	-38	/	/	9%	34%	?
COc1ccccc1CNC(=O)c1ccc2nc(C)c(N(C)Cc3ccc(NC(C)=O)cc3)n2c1	22	/	/	/	/	/
CCc1ccccc1NC(=O)c1cc2c(Cl)nc3ccccc3c2s1	-17	1%[46.1 µM]	-4%[46.1 µM]	/	/	/
C=CCn1c(SCC(=O)c2c(N)n(C3CC3)c(=O)[nH]c2=O)nnc1-c1ccccc1OC	36	20%	1%	18%	?	12µM*
O=C1CCN(CCc2ccccc2)CCN1[C@H](COc1ccccc1)Cc1ccccc1	20	/	/	?	?	3.3µM*
CC12CCCCCC3=CC(=O)C=C[C@]31OCC2 (stereo partly drawn)	-23	/	/	/	/	/
COc1ccc(-c2cnnn2-c2ccc(NC(=O)c3ccc(S(=O)(=O)N4CCCCC4)cc3)cc2)cc1	-29	-5%	7.1µM*	-3%	?	?
CC1CCN(CCCOc2ccc(Cl)cc2Br)CC1	-7	?	-15%[46.1 µM]	-13%	-15%	?
Cc1ccc(C(=O)NC2CCCCCCC2)c(Cl)c1	-79*	/	/	15%	167%	-33%
O=C(Nc1ccc(Br)cc1Br)c1cccc2c1C(=O)N(C1CCCCC1)C2	9	-17%[46.1 µM]	-18%[46.1 µM]	?	?	?
COCC(=O)N(C)CC1CCCN(CCc2ccccc2OC)C1 (stereo not drawn)	22	?	21%	12%	8%	?
N#CC(C#N)c1ccnc2ccccc12	-78*	/	/	/	/	/
Clc1ccc(N=NN2CCOCC2)cc1	7	2%[46.1 µM]	2%	5%	47%	26%
C=CCNc1ncnc2c1ncn2[C@H]1CN(CCN2CCOCC2)C[C@@H](CO)O1	-33	/	/	/	/	/
CCN(C(=O)COC(=O)c1ccccc1Oc1ccccc1)c1c(N)n(Cc2ccccc2)c(=O)[nH]c1=O	-8	21%	-24%	3%	/	/
CCCCn1c(SCC(=O)Nc2nnc(C(C)C)s2)nc2c1c(=O)n(C)c(=O)n2C	-75*	-4%	?	?	10%	172%
COC(=O)[C@@H]1[C@@H](CO)[C@@H]2Cn3c(ccc(Br)c3=O)[C@@H]2N1C(=O)Cc1cccnc1	-5	/	/	/	/	/
Cc1nccc(-c2cccc(N/N=C(\C#N)C(=O)c3ccccc3)c2)n1	?	/	/	-5%	13µM*	5.2µM*
COc1ccc(CNC(=O)CN(c2ccc(OC)cc2)S(=O)(=O)c2c(C)[nH]c(=O)[nH]c2=O)cc1	-19	7%[46.1 µM]	29%[46.1 µM]	20%	18%	?
COC(=O)C1=C(C)N(Cc2ccccc2)C(=NCCc2cccnc2)N[C@H]1c1ccc(Br)cc1	/	/	/	2.8µM*	7.4µM*	41%
CCCCc1nc(Cl)c(CO)n1Cc1ccc(-c2ccccc2-c2nn[nH]n2)cc1	1	/	/	0.56µM*	13µM*!	7.6µM*
O=C(CN1C(=O)C2(SCC(=O)N2c2ccc(F)c(F)c2)c2ccccc21)Nc1cccc(Cl)c1 (stereo not drawn)	-93*	/	-27%[46.1 µM]	/	/	/
COc1ccc(C(=O)Nc2cccc(S(=O)(=O)N(C)C)c2)cc1S(=O)(=O)N1CCOCC1	1	/	/	?	/	/
